Assay results reported in PubChem BioAssay.
Values without a mark were called inactive. The rule behind the calls is not given here.

Each compound was assayed on Aerobactin synthetase IucA (Klebsiella pneumoniae hvKP1) (assay: Biochemical IucA enzyme inhibition primary screen of the Spectrum library (AID 1346200;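 note: 100% = wells without compound and 0% = wells lacking enzyme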)). Settings: malachite green pyrophosphate, A620, at 8 µM, stronger effect = lower value.

Point of comparison: `COc1ccccc1/C=C\C(=O)O`, activity remaining 90.4%. Against it:
- COc1ccc(-c2cc(=O)c3c(O)cc(O)c(-c4cc(-c5cc(=O)c6c(O)cc(O)cc6o5)ccc4OC)c3o2)cc1 — higher, 117%
- COc1cc(O)c2c(=O)cc(C)oc2c1CC=C(C)C — lower, 83.4%
- CC1CCC2(OC1)OC1CC3C4CCC5C[C@@H](O)CCC5(C)C4=CCC3(C)C1[C@@H]2C (stereo not given in full) — higher, 95.7%
- CC(=O)N[C@@H]1[C@@H](O)[C@H](O)[C@@H](CO)O[C@H]1O — higher, 106%
